Source: PubChem BioAssay (several laboratories)
This is a sample that favours compounds with a hit; in the whole collection about 1.2% have one here.
BCLXL inh: blocks human Bcl-xL binding to Bim BH3 peptide | hit rate 0.7% among 320,000 | inhibition, % at 10.9 µM | GST-Bcl-xL / FITC-Bim BH3 peptide fluorescence polarization | Q07817;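 active means inhibition above the mean of all tested compounds plus 3 SD, cutoff set per campaign, cut at about 30% in these data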;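 further: 0% = DMSO wells and 100% = unlabeled Bim-BH3 peptide competitor; inhibitors lower millipolarization by displacing the labeled peptide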
Target sequence (Q07817 whole entry, looked up): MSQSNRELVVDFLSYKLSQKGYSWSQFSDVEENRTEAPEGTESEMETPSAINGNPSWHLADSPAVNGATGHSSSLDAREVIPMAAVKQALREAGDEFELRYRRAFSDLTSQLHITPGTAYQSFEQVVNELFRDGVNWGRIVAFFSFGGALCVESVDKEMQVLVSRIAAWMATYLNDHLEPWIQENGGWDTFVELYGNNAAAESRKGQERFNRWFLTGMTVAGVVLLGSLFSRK
C-LANA FP: inhibitors of KSHV LANA C-terminal domain DNA binding | inhibition, % at 9 µM | MBP-C-LANA/FAM-LBS DNA binding, fluorescence polarization | hit rate 0.078% among 340,000;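 active means highest replicate inhibition at or above 60% at 9 µM, even if other replicates fall short; inactive means all replicates below 60% inhibition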;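 further: 0% = neutral control wells and 100% = 4 µM acridine orange control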
MEX-5 binding: C. elegans MEX-5 TCR-2 RNA binding activity; activity score (negative = inhibition of binding), % at 10 µM; MEX-5/FITC-TCR2 RNA binding, fluorescence polarization; active compounds read low; hit rate 0.38% among 300,000; Q9XUB2;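 active means inhibition past about -25% in most replicates, and total fluorescence under double the plate's negative control median, limit read from the data; inconclusive means replicates evenly split on the limit, or fluorescence at least double controls; inactive means too little inhibition in most replicates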;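 further: 0% = DMSO and -100% = 5 µM competing unlabeled TCR2 RNA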
eLon inh: inhibits E. coli Lon protease. purified E. coli Lon protease, fluorescence polarization. inhibition, % at 7.94 µM. hit rate 0.42% among 360,000. AID 602123; in the data active means inhibition above about 13%, passing the limit was not always enough;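 further: 0% = enzyme with probe and DMSO and 100% = no enzyme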
GLD-1 TGE inh: GLD-1-TGE RNA interaction inhibition (C. elegans) | Q17339 | purified GLD-1 + fluorescein TGE RNA, fluorescence polarization | inhibition, % at 5.96 µM | hit rate 0.44% among 320,000 | AID 2280;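 active means percent inhibition above a per-plate cutoff, the plate mean of test compounds plus 3 SD, cut at about 30% in these data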;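 further: 0% = DMSO wells with GLD-1 and probe and 100% = wells lacking GLD-1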
Target sequence (Q17339 whole entry, looked up): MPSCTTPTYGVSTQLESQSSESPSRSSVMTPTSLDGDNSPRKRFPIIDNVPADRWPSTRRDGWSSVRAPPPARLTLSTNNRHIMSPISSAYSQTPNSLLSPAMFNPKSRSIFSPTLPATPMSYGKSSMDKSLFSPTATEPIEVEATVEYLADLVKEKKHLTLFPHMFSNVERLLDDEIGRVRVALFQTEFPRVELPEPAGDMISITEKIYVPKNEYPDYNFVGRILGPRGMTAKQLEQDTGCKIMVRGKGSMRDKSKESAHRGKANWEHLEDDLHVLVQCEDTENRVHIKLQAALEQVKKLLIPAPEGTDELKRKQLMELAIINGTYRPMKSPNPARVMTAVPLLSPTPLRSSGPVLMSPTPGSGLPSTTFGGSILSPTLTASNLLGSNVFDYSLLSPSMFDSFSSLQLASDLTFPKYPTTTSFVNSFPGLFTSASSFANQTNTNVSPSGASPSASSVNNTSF
Keap1 Nrf2 FP: inhibitors of human Keap1-Nrf2 protein-protein interaction | AID 504523 | Keap1 Kelch-Nrf2 peptide fluorescence polarization, 1536-well | inhibition, % at 9.4 µM | hit rate 0.15% among 340,000; in the data active means inhibition above about 12%; inconclusive means no clear call, values can overlap the other calls; inactive means below about 7.3%;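 further: human Keap1 Kelch domain with fluorescein labeled Nrf2 9mer peptide probe; 0% = neutral control wells and 100% = peptide positive control; higher means more block of Keap1 binding to Nrf2 peptide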
An asterisk follows results filed as active; i = inactive; u = inconclusive; x = no result given.

SMILES	BCLXL inh	C-LANA FP	MEX-5 binding	eLon inh	GLD-1 TGE inh	Keap1 Nrf2 FP
COc1ccc(C)cc1Nc1n[n+](C)c(-c2c3ccccc3cc3ccccc23)s1	31.7*	-0.3	-17.3	x	13.4	-4.0
Cc1cc(=O)cc(C)n1-c1ccc(Br)cc1	-3.6	0.3	2.0	17.5	87.9*	-3.9
Cc1n[nH]c(=O)nc1N/N=C/c1ccc(O)c([N+](=O)[O-])c1	2.6	1.5	-27.6*	-3.5	7.5	-4.7
O=C(CNS(=O)(=O)c1ccccc1)OCc1cccc([N+](=O)[O-])c1	37.6*	0.8	1.6	-3.1	4.6	0.8
Fc1ccc(N=c2ssnc2Cl)c(F)c1	3.1	0.7	-29.8*	0.3	8.6	-3.2
CCOC(=O)[C@H]1[C@H]2COc3ccc(C)cc3[C@@H]2N2C(=O)CN(Cc3ccc(Cl)cc3)C(=O)[C@@]12C	4.5	-1.6	x	5.7	-0.9	-3.1
Cc1cc(C)cc(OCC(=O)NCCc2nc3ccccc3[nH]2)c1	47.2*	-0.7	-1.2	-3.8	-5.0	0.5
Cc1cc(C(N)=O)c2ccccc2n1	1.7	-0.8	1.1	-5.8	1.1	5.7
Cc1nnc(N2C(=O)C(O)=C(C(=O)c3ccco3)C2c2ccc(C(C)C)cc2)s1 (stereo not given)	40.0*	10.7	-26.6*	-4.9	40.4*	1.9
CCCn1c(=N)c(C(=O)NCC2CCCO2)cc2c(=O)n3cccc(C)c3nc21 (stereo not given)	10.5	-0.4	-26.9*	-3.8	-2.2	-0.4
O=C(N/N=C/c1ccc(O)c(O)c1)N/N=C/c1ccc(O)c(O)c1	x	30.1	-39.4*	-3.0	x	-0.2
O=C1CCCC2=C1C1(CCCC1)N=C(Nc1nc3cc(-c4ccccc4)ccc3o1)N2	x	x	x	-2.1	x	x
CCOC(=O)N1CCN(c2nc3ccccc3nc2C(C#N)S(=O)(=O)c2ccc(C)cc2)CC1 (stereo not given)	14.8	0.2	-34.9*	2.8	7.2	1.7
N#Cc1ccc(-c2cccnc2)nc1SCC(=O)c1ccccc1	35.8*	1.0	3.9	-246.9	-87.0	2.5
Cc1ccc(CNC(=O)CN2c3cccc4cccc(c34)S2(=O)=O)cc1	42.1*	1.1	x	-4.3	21.9	-6.8
CC12CCC(=O)N1C(C(=O)NNC(=O)COc1ccc(Br)cc1)CS2 (stereo not given)	4.0	-4.2	-1.9	-5.5	1.4	-0.8
O=C(N=C1SC2CS(=O)(=O)CC2N1c1ccccc1)c1cccc([N+](=O)[O-])c1 (stereo not given)	-3.1	-1.3	x	8.1	10.3	-1.2
Cc1ccc(C(=O)N/C(=C\c2ccc(-c3ccccc3[N+](=O)[O-])o2)C(=O)NCCCN2CCOCC2)cc1	31.7*	2.7	-7.1	6.7	18.4	-5.0
NC(=O)C1CCN(C(=O)c2ccc(Cl)c(NC(=O)c3cccs3)c2)CC1	x	x	x	0.7	x	x
CN(CCO)c1nc(N)c2c(N)nc3c(c2c1C#N)CC(=O)N3Cc1cccs1	35.8*	-1.4	2.3	4.5	-1.1	-3.0
O=C(O)c1cc(Cl)c2c(c1)[C@@H]1C=CC[C@@H]1[C@H](c1ccc(S(=O)(=O)N3CCOCC3)cc1)N2	39.5*	-1.5	-25.7*	9.2	14.6	-4.7
Cc1ccc(Cn2c(C3CCCN3c3nc(C)cs3)nc3cc(C(F)(F)F)ccc32)cc1 (stereo not given)	5.7	1.2	-1.3	-2.4	7.7	-6.6
Cc1cc(=O)cc(C)n1-c1ccc2c(c1)nc(C)n2-c1ccccc1	2.0	0.9	1.9	0.9	-1.6	-5.0
COc1ccc(CCNC(=O)CSc2nc3scc(-c4ccccc4)c3c(=O)[nH]2)cc1	x	3.1	x	-18.5	-2.4	-2.7
Cc1ccc(NC(=O)CN2C(=O)NC3(CCCCCCC3)C2=O)cc1C	-2.5	0.5	x	-8.2	1.0	-6.6
SMILES	BCLXL inh	C-LANA FP	MEX-5 binding	eLon inh	GLD-1 TGE inh	Keap1 Nrf2 FP
CC1Cc2cc(S(=O)(=O)N3CCN(c4ccccc4)CC3)ccc2N1C(=O)C1CC1 (stereo not given)	6.6	-0.6	2.1	-2.9	9.9	-7.1
Cc1c(C=O)c(Cl)n(C)c(=O)c1C#N	37.4*	10.2	-18.8	-2.5	20.8	5.4
CCN(CC)c1ccc(/C=C(\C#N)C(=O)c2ccc(Br)cc2)cc1	52.4*	6.4	-16.4	i	63.2*	-19.1
O=C(Nc1cccc2ccccc12)c1csc([C@@H]2O[C@H](CO)[C@@H](O)[C@H]2O)n1	x	x	x	3.9	x	x
CCOc1cccc(/C=C(/C#N)c2nc3ccccc3[nH]2)c1OCC(=O)O	2.5	0.7	-2.7	-14.9	8.4	-0.6
COc1ccccc1/C=C/C(=O)OCC(=O)NC1CCCCCCC1	x	1.4	x	-6.3	1.9	-3.8
CCOC(=O)c1[nH]c2ccc(Cl)cc2c1NC(=O)/C=C/c1ccc2c(c1)OCO2	0.1	0.5	-1.1	-4.5	0.1	0.9
N#Cc1cccnc1N1CCN(C(c2ccnc3ccccc23)c2nnnn2-c2ccc3c(c2)OCCO3)CC1 (stereo not given)	x	x	x	-7.1	x	x
CNC(=O)CN1C(=O)NC2(CCc3ccccc32)C1=O (stereo not given)	-2.6	0.1	0.7	3.1	1.4	0.3
CN(CC(=O)Nc1ccc(F)cc1)C(=O)CCc1nc2ccccc2c(=O)[nH]1	11.7	2.3	-3.8	4.3	0.2	-6.3
COc1ccc(Cc2nnc(NC(=O)CS(=O)(=O)Cc3ccccc3)s2)cc1	9.7	0.6	-8.5	4.4	5.5	-2.2
CCOC(=O)/C(C#N)=C/c1cc2ccccc2nc1N1CCCCC1	5.7	1.8	-39.0*	-9.0	-5.3	1.1
CC1(OC(=O)CCc2ccccc2)C(=O)C=C2C=C(C3CC3)OC=C2C1=O (stereo not given)	38.7*	x	-18.7	x	32.8*	x
O=C(COC(=O)CCc1c[nH]c2ccccc12)Nc1ccccc1	x	0.4	x	-2.4	x	-1.4
CC1CCCN(C(=O)c2ccc(S(=O)(=O)Nc3ccccc3Cl)cc2)C1 (stereo not given)	36.2*	0.8	-0.8	-9.6	0.8	1.0
COc1ccc(C2=CC3=C(Br)C(=O)C(C)(OC(=O)c4ccco4)C(=O)C3=CO2)cc1 (stereo not given)	42.3*	11.2	-47.5*	-42.9	20.2	-5.8
COCC1CCN(C(=O)CC2C(=O)NCCN2Cc2cccc(Oc3ccccc3)c2)CC1 (stereo not given)	11.5	1.0	-25.7*	3.1	2.8	-3.7
COC[C@H](NS(=O)(=O)c1ccc(Br)cc1F)[C@@H](O)c1ccccc1	x	x	x	-9.0	x	x
Nn1c(SCC(=O)NC2CCCC2)nnc1C(F)(F)F	x	x	x	0.6	x	x
O=C(O)c1ccc(NC2=C(Cl)C(=O)c3ccccc3C2=O)cc1	15.8	3.7	-7.0	0.3	5.1	9.3*
O=c1[nH][nH]c2cc(=O)n(-c3cccc(C(F)(F)F)c3)nc12	9.3	2.6	-46.4*	1.0	3.0	-4.9
COCCOC(=O)C1=C(C)NC(=O)NC1c1c(Cl)nc2c(C)cccn2c1=O (stereo not given)	32.4*	x	-3.4	x	8.0	x
